The whole screen tested about 2,100 compounds, of which about 1,100 (52%) were called active. Roughly 27% stayed inconclusive and do not appear here. The set was probably picked from earlier hits. This is one part of the list. A number with no mark means an inactive call. Calls follow the shape of the dose curve; as a rule, active = well fitted inhibition curve with a large enough effect; inconclusive = small, poorly fitted or top-dose-only effect; inactive = no such curve, though single readings can be large or run the other way.
Potency is read from the fitted curve at half-maximal effect.

DNA dC->dU-editing enzyme APOBEC-3G (Homo sapiens), sequence (Q9HC16 whole entry, looked up): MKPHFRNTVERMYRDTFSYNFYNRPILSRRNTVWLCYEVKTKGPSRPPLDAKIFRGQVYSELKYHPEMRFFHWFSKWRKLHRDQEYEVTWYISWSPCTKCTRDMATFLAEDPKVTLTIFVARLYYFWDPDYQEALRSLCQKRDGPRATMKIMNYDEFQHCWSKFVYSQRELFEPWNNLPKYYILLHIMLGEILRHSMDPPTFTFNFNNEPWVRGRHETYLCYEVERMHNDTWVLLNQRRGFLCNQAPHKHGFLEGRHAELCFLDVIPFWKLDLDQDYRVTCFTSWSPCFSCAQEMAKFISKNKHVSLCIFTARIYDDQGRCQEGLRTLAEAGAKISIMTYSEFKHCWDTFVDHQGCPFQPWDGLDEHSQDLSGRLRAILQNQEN

For this assay, the target named is DNA dC->dU-editing enzyme APOBEC-3G (Homo sapiens) (UniProt Q9HC16). The experiment in a line: qHTS for inhibitors of Vif-A3G interactions: Cherry picks counterscreen.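 Also: hits raise yellow fluorescence by blocking Vif-driven A3G-eYFP degradation; nearly all actives have a fitted effect of over 70% in size.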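 As to max response: max response given as percent of control signal.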 As to conditions: HeLa A3G-eYFP + Vif (tagged APOBEC3G with the HIV-1 protein that degrades it), eYFP fluorescence, 24 h. The gist of the method:
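HeLa cells stably expressing A3G-eYFP and Vif were treated for 24 h at 37 deg C with compounds at several concentrations; yellow fluorescence (Ex 488 nm, Em 500-530 nm) read by Acumen Explorer, MG132 as positive control.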
For `Cc1ccc(C)c(C2NC(=O)c3ccccc3N2)c1` (stereo not drawn), the Potency is 7.9 µM (active).

On to `COc1ccc2[nH]c(C(=O)N/N=C/c3ccc(OC)c(O)c3)cc2c1`, for which the Potency was 4.44 µM (active).

`C=CCn1c(O)c(N=NC(=O)CNC(=O)c2ccco2)c2ccccc21`: the Potency is 12.5 µM (active).

As to `Oc1sc(C=Nc2ccc(F)cc2)c2ccccc12`, the Potency is 8.2 µM (active).

Take `COc1ccc2oc(=O)c(-c3nc4ccccc4o3)cc2c1`: the Potency is 10.3 µM (active).

`CN1C(=S)N(c2cccnc2)C(=O)/C1=C\c1ccc(N(C)C)cc1`: the Potency is 11.2 µM (active).

As to `Cc1ccc(/C=N/NC(=O)C2COc3ccccc3O2)s1` (stereo not drawn), the Potency was 7.9 µM (active).

Turning to `COc1cc(/C=C2\SC(=Nc3ccccc3)NC2=O)cc(Cl)c1O`, the Potency was 3.66 µM (active).

Regarding `CC12CC3CC(C)(C1)CC(C(=O)NC(=S)N1CCOCC1)(C3)C2`, the max response is -26.4%.

Take `N=c1n(CC(=O)c2ccc([N+](=O)[O-])cc2)c2ccccc2n1Cc1ccccc1`: the Potency was 20.6 µM (active).

For `Cc1ccnc(N/C=C(\C#N)c2nc(-c3cccc(Br)c3)cs2)c1`, the Potency was 11.2 µM (active).

On to `COc1ccc(/C=N/NC(=O)c2cccnc2)cc1COc1ccc(NC(C)=O)cc1`, for which the Potency is 12.5 µM (active).

Consider `CCOC(=O)CSC1=C(C#N)C(c2ccc(C)s2)CC(=O)N1` (stereo not drawn), for which the Potency is 1.77 µM (active).

`CCC(C)Sc1cccc(-c2nc3cc(C)ccn3c2NC2CCCCC2)c1` (stereo not drawn): the max response was 18.8%.

Take `Cc1ccc(C(=O)c2cc([N+](=O)[O-])ccc2N2CCOCC2)cc1C`: the Potency was 0.994 µM (active).

`COc1cc(C(=O)Nc2ccc(C)cc2)c2ccccc2n1`: the Potency was 2.5 µM (active).

Regarding `CCN(CC)c1ccc(/C=C/c2cc(-c3ccccc3)c3ccccc3n2)cc1`, the Potency was 1.98 µM (active).

For `Cc1cccc(Cn2c(=O)n(CCCC(=O)NCc3ccco3)c(=O)c3ccccc32)c1`, the Potency is 14 µM (active).

For `CC(=O)c1cccc(NC(=O)/C=C/c2ccc([N+](=O)[O-])s2)c1`, the Potency was 10.3 µM (active).

Consider `COC(=O)C1=C(Nc2ccc(C)cc2)C=C(C)C(C(=O)OC)C1c1cccc(OC)c1` (stereo not drawn), for which the Potency was 11.2 µM (active).

On to `Cc1[nH]c2ccccc2c1/C=C/C(=O)c1ccccc1`, for which the Potency is 18.4 µM (active).

With `O=S(=O)(Nc1nc2ccccc2nc1N1CCN(c2ccccn2)CC1)c1ccc(Cl)cc1`, the Potency was 16.4 µM (active).

Consider `CCOc1ccc(/C=N/NC(=O)c2cc3c(OC)cccc3[nH]2)cc1`, for which the max response is 2.03%.

On to `CN(/N=C/c1ccc(N(C)C)cc1)C1=NS(=O)(=O)c2ccccc21`, for which the Potency was 5.59 µM (active).

On to `COc1ccc(C2C(C#N)=C(N)Oc3c2ccc2cccnc32)cc1OC` (stereo not drawn), for which the Potency is 1.77 µM (active).

Take `C=CCOc1c(Cl)cc(C(=S)N2CCCC2)cc1OCC`: the Potency is 15.8 µM (active).

Regarding `O=C(Nc1ccc([N+](=O)[O-])cc1)C(Cc1ccccc1)N1C(=O)c2cccc3cccc(c23)C1=O` (stereo not drawn), the Potency was 8.86 µM (active).

For `CCOC(=O)CCSc1nc(C)cc(C(F)(F)F)c1C#N`, the Potency is 12.5 µM (active).

As for `CC1C/C(=N\NC(N)=S)c2cc(Cl)ccc2S1` (stereo not drawn), the max response is -16.7%.

Regarding `COc1ccc(-c2cnc3c(NC=O)cc(-c4ccoc4)cn23)cc1OC`, the Potency was 11.2 µM (active).

In the case of `COc1ccc(C(=O)Nc2cc(C(C)=O)c(/C=C/N(C)C)oc2=O)cc1`, the Potency is 9.94 µM (active).

For the compound `Nc1c(C(=O)Nc2ccc(S(=O)(=O)N3CCCC3)cc2)sc2nc3ccc(OC(F)(F)F)cc3cc12`, the Potency is 18.4 µM (active).

`CCc1ccc(N=Nc2ccc(O)c3[nH]cnc23)cc1`: the Potency was 7.31 µM (active).

For the compound `CC(=O)Nc1ccc(S(=O)(=O)N2CCSc3ccccc32)cc1`, the Potency was 4.98 µM (active).

Turning to `C/C(=N\NC(=O)C(C)n1nc(C)c([N+](=O)[O-])c1C)c1ccccc1O` (stereo not drawn), the max response is 3.13%.

As to `O=C(NNc1ncc(C(F)(F)F)cc1Cl)c1c(Cl)cccc1Cl`, the Potency is 14 µM (active).

`CC(=O)c1cccc(-c2ccnc3c2CC(C(=O)NCc2ccco2)O3)c1` (stereo not drawn): the Potency is 1.58 µM (active).

Turning to `Cc1cccc(CN2C(=O)N/C(=C/c3ccc(C)s3)C2=O)c1`, the Potency was 6.27 µM (active).

Consider `Cc1cccn2c(=O)c3cc(C#N)c(=NC(=O)c4cccs4)n(CCCOC(C)C)c3nc12`, for which the max response was -8.85%.

Regarding `CC(C)C1C(=O)N(Cc2cn(CCC3OCCCO3)nn2)CCS(=O)(=O)N1Cc1ccc(-c2cccc(CO)c2)cc1` (stereo not drawn), the max response was -8.99%.

In the case of `CCOc1ccc(S(=O)(=O)Nc2cc3c(C(=O)OC)c(COC)oc3c3ccccc23)cc1`, the Potency was 0.461 µM (active).

For the compound `CC1(C(=O)NCc2cccs2)Cc2c(-c3ccc(C(N)=O)cc3)ccnc2O1` (stereo not drawn), the Potency is 9.94 µM (active).

Take `CC1CCN(c2ccc3c(c2)S(=O)(=O)c2cccc(C(=O)NCc4cccc(F)c4)c2C3=O)CC1`: the Potency is 14 µM (active).

As to `CCN1C/C(=C/c2cccc([N+](=O)[O-])c2)C(=O)/C(=C/c2cccc([N+](=O)[O-])c2)C1`, the Potency was 5.59 µM (active).

As to `N#C/C(=C/c1ccc(N2CCOCC2)o1)c1ccc(Cl)cc1`, the Potency is 2.31 µM (active).

With `Cc1ccc(NC(=O)C2CCN(S(=O)(=O)c3ccc(Cl)c(C(F)(F)F)c3)CC2)nc1`, the max response was 8.66%.

On to `Cc1ccc2nc(C)c(C(=O)NN=C3CCCCCC3)n2c1`, for which the max response was -10.3%.

Turning to `C=C(NC(=O)C(=C)NC(=O)c1csc(C2=NC3c4csc(n4)C4NC(=O)c5csc(n5)C(C(C)(O)C(C)O)NC(=O)C5CSC(=N5)/C(=C/C)NC(=O)C(C(C)O)NC(=O)c5csc(n5)C3(CC2)NC(=O)C(C)NC(=O)C(=C)NC(=O)C(=C)NC(=O)C(C(C)C)NC2C=Cc3c(C(C)O)cc(nc3C2O)C(=O)OC4C)n1)C(N)=O` (stereo not drawn), the Potency was 7.04 µM (active).

With `COc1ccc2cc(C(=O)C3CCCN(Cc4ccccn4)C3)ccc2c1` (stereo not drawn), the max response was -1.88%.

In the case of `CC(=O)c1ccc2cccc3c2c1N=CN3C`, the Potency is 12.5 µM (active).

As to `COc1cc(CCC(=O)Nc2nnc(C)s2)cc(OC)c1OC`, the Potency was 8.86 µM (active).

As to `CN(C)c1ccc2nc3c(=O)[nH]c(=O)nc-3n(CC(O)C(O)C(O)CO)c2c1` (stereo not drawn), the max response is 0.486%.

For the compound `CN(C)c1ccc(C=C2SC(=S)NC2=O)cc1`, the Potency is 9.94 µM (active).

With `C=C(C)CNC(=S)NNC(=O)c1ccco1`, the max response was 8.06%.

Turning to `COc1ccc(C(=O)Nc2sc3c(c2C#N)CCN(C(C)=O)C3)cc1`, the Potency is 12.5 µM (active).

For the compound `Cc1c(N2C(=O)/C(=C/c3ccc(N(C)C)cc3)N(C)C2=S)c(=O)n(-c2ccccc2)n1C`, the Potency is 20.6 µM (active).

As for `CN(C)/C=N/C1=C(C#N)C(c2cccs2)c2ccc3ccccc3c2O1` (stereo not drawn), the Potency was 2.8 µM (active).

Take `CCSC1=NSC2=NC(=O)/C(=C\c3coc4ccccc4c3=O)C(=N)N12`: the Potency was 16.4 µM (active).

On to `CC[N+](C)(C)c1ccc(/C=C/c2ccncc2)cc1`, for which the Potency is 16.4 µM (active).

Turning to `COc1cccc(/C(O)=C/c2nc3ccc(C(=O)NCCc4ccc(Cl)cc4)cc3[nH]c2=O)c1`, the Potency is 20.6 µM (active).

For `Cc1ccc(C2=NN(S(=O)(=O)c3ccccc3)C(c3ccccc3O)C2)cc1` (stereo not drawn), the Potency is 13 µM (active).

Regarding `Cc1cc(NC(=O)CSc2nc3c(C)cccc3cc2C#N)no1`, the Potency was 4.11 µM (active).

On to `CN(C)c1ccc(/C=C2/C[N+](C)(C)C/C(=C/c3ccc(N(C)C)cc3)C2=O)cc1`, for which the Potency was 8.2 µM (active).

Consider `C=CCN=c1scc(-c2ccc(F)cc2)n1/N=C/c1ccccn1`, for which the max response was -11.2%.

As for `O=C(NC(=S)Nc1c(Cl)cc(Cl)cc1Cl)c1ccccc1`, the max response was 6.93%.

As for `Cc1c(N=C2N=C(NC(=O)c3cccs3)c3ccccc32)c(=O)n(-c2ccccc2)n1C`, the Potency is 12.5 µM (active).

For the compound `COc1ccc(C(=O)N/N=C/c2cc(Br)ccc2O)cc1OC`, the max response is -1.25%.

Take `CC1=C(C(=O)Nc2cccc(F)c2)C(c2ccsc2)C2=C(CC(C)(C)CC2=O)N1` (stereo not drawn): the Potency was 1.98 µM (active).

As for `Cc1cc(N2CCCC2)ccc1/C=C1\NC(=S)N(C)C1=O`, the Potency is 1.64 µM (active).

On to `CCS(=O)(=O)C1=NN2C(=N)/C(=C\c3ccc(SCc4ccco4)o3)C(=O)N=C2S1`, for which the max response was 2.81%.

Consider `O=c1c2ccccc2sc2ccc(NCCCN3CCOCC3)cc12`, for which the Potency is 23.1 µM (active).

As for `C=CCNC(=S)N/N=C/c1ccc(C)cc1C`, the max response is -13.8%.

For `COc1cc(-c2cnc3c(NC(C)=O)cc(-c4ccccc4CN(C)C)cn23)cc(OC)c1OC`, the Potency is 14 µM (active).

Turning to `O=C1/C(=C/c2c[nH]c3ccccc23)CCC/C1=C\c1c[nH]c2ccccc12`, the Potency was 20.6 µM (active).

Take `COc1ccc(S(=O)(=O)N2N=C(C)Oc3ccccc3C2=O)cc1`: the Potency is 7.9 µM (active).

For the compound `C=C(C(=O)c1ccccc1)C(C(=C)C(=O)c1ccccc1)c1ccc(OC)cc1`, the Potency is 9.94 µM (active).

`N=C1S/C(=C\c2ccc(-c3cccc(Cl)c3)o2)C(=O)N1c1nccs1`: the Potency is 16.4 µM (active).

As for `CC(NC(=S)Nc1cccc(C(F)(F)F)c1)C(C)(C)C` (stereo not drawn), the max response was 21.6%.

As to `CCN(CC)c1ccc(C=NNc2ccc([N+](=O)[O-])cn2)cc1`, the Potency is 1.3 µM (active).

For `Cc1cc(C)c2nccc(/C=C/c3ccc(N(C)C)cc3)c2c1`, the Potency was 11.6 µM (active).

For the compound `CC(C)CN(CC(C)C)c1ccc(/C=C/c2ccnc3ccccc23)cc1`, the Potency was 16.4 µM (active).

With `CCN1/C(=C/c2cc[n+](C)cc2)C=Cc2cc(C)ccc21`, the Potency is 23.1 µM (active).

`Cc1ccc(C)c(NC(=O)Cn2cc(S(=O)(=O)Cc3cccc(Cl)c3)c3ccccc32)c1`: the Potency is 18.4 µM (active).

In the case of `CCCC(=O)NC1=C(Cl)C(=O)c2ccccc2C1=O`, the max response was 62.1%.

Regarding `COC(=O)/C(=C\Nc1ccc(Cl)cc1Cl)NC(=O)c1ccc(OC)cc1`, the Potency was 1.98 µM (active).

For the compound `O=C(c1[nH]c(C(F)(F)F)nc1-c1ccccc1)N1CCN(c2ccccc2)CC1`, the Potency was 3.53 µM (active).

Regarding `CC(/C=N/NC(=O)c1cccc(F)c1)=C\c1ccccc1`, the Potency was 9.94 µM (active).

Regarding `CSc1nc2ccccc2cc1/C=C(\C#N)c1ccccc1`, the Potency is 6.27 µM (active).
